Experimental data taken from PubChem BioAssay (Tox21).
Where “and” joins values, the source holds several entries; their conditions need not be identical. Equal values may be shown once. Inconclusive results are not listed. Where a call stands in place of a potency, no number is given. Calls of active or inactive are those of the source. Unless noted, calls follow the shape of the dose curve; as a rule, active = well fitted curve in the direction sought with a large enough effect in the repeat runs; inconclusive = weak or mixed curves; inactive = no such curve, though single readings can be large; an effect the other way counts as inactive or inconclusive.

What was measured:
[1] = qHTS assay to identify small molecule antagonists of the glucocorticoid receptor (GR) signaling pathway - cell viability counter screen (AID 720693); also: nearly all actives have a fitted effect of over 55% in size; also: potency is read from the fitted curve at half-maximal effect
[2] = qHTS assay for identifying genotoxic compounds that show differential cytotoxicity against isogenic chicken DT40 cell lines with known DNA damage response pathways - wild type cell line (AID 743012); also: nearly all actives have a fitted effect of over 60% in size; also: potency is read from the fitted curve at half-maximal effect
In short: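 Wild-type DT40 cells (300/well) exposed to compounds for 40 hours at 37 C/5% CO2. Viability read by CellTiter-Glo luminescence after 30 min at room temperature.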

[3] = qHTS assay for identifying genotoxic compounds that show differential cytotoxicity against isogenic chicken DT40 cell lines with known DNA damage response pathways - Rev3 mutant cell line (AID 743014); also: nearly all actives have a fitted effect of over 55% in size; also: potency is read from the fitted curve at half-maximal effect
[4] = qHTS assay for identifying genotoxic compounds that show differential cytotoxicity against isogenic chicken DT40 cell lines with known DNA damage response pathways - Rad54/Ku70 mutant cell line (AID 743015); also: nearly all actives have a fitted effect of over 60% in size; also: potency is read from the fitted curve at half-maximal effect
[5] = qHTS assay to identify small molecule antagonists of the androgen receptor (AR) signaling pathway - cell viability counter screen (AID 743033; also: nearly all actives have a fitted effect of over 45% in size)
[6] = qHTS assay to identify small molecule antagonists of the androgen receptor (AR) signaling pathway using the MDA cell line - cell viability counter screen (AID 743041; also: nearly all actives have a fitted effect of over 45% in size)
In short: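 Same-well cytotoxicity was assessed by CellTiter-Fluor in MDA-kb2 AR-luc cells after 16 h of compound treatment under R1881 agonism.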

[7] = qHTS assay to identify small molecule antagonists of the thyroid receptor (TR) signaling pathway - cell viability counter screen (AID 743064); also: nearly all actives have a fitted effect of over 50% in size; also: potency is read from the fitted curve at half-maximal effect
In short: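 Plate GH3.TRE-Luc cells; incubate 4 h at 37 °C; add compound, then T3 to 1 nM final; incubate 23.5 h; add CellTiter-Fluor; incubate 30 min at 37 °C, 5% CO2; read fluorescence.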

[8] = target: Androgen receptor (Homo sapiens) (UniProt P10275); assay: qHTS assay to identify small molecule antagonists of the androgen receptor (AR) signaling pathway (AID 743035; active = well fitted inhibition curve with a large enough effect in the signal ratio in the repeat runs, not every such curve was filed as active; the % refers to the signal ratio; also: potency is read from the fitted curve at half-maximal effect)
Sequence of Androgen receptor (Homo sapiens) (P10275 whole entry, looked up): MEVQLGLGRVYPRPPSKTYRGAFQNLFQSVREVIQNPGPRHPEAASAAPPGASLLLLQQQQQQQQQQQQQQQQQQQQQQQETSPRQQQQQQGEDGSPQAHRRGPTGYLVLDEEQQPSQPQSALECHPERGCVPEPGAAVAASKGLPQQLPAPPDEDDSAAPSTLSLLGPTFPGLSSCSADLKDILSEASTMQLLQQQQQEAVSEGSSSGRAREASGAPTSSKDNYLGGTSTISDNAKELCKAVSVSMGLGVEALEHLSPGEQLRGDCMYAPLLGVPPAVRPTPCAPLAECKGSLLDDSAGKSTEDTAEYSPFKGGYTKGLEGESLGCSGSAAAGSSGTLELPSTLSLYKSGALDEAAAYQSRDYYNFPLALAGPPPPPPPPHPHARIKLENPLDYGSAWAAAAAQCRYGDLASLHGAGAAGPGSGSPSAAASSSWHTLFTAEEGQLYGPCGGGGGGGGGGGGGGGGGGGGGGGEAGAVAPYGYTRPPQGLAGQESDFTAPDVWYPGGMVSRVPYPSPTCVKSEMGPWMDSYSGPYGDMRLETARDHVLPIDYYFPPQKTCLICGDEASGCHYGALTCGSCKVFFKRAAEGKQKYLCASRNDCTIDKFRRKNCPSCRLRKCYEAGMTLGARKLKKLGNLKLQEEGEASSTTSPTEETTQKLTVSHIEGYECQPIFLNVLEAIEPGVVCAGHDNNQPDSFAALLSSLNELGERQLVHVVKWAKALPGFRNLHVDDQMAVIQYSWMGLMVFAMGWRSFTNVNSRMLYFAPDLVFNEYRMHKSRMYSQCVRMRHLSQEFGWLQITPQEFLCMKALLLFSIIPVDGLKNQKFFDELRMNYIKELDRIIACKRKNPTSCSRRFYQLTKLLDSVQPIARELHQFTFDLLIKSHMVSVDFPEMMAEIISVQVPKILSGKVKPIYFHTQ
In short: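 HEK293 cells stably carrying UAS-beta-lactamase reporter, 2,000/well, given compounds plus R1881 agonist and incubated 16 h at 37C. LiveBLAzer B/G FRET substrate then added for 2 h at room temperature before fluorescence reading.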

[9] = target: Androgen receptor (Homo sapiens) (UniProt P10275); assay: qHTS assay to identify small molecule agonists of the androgen receptor (AR) signaling pathway using the MDA cell line (AID 743040; also: nearly all actives have a fitted effect of over 20% in size)
In short: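 Human breast carcinoma MDA-kb2 reporter cells (MMTV-luc, AR/GR elements) were treated for 16 h at 37C in 0% CO2 following a 5 h settling period. Signal was quantified by ONE-Glo luminescence.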

[10] = target: Androgen receptor (Homo sapiens) (UniProt P10275); assay: qHTS assay to identify small molecule antagonists of the androgen receptor (AR) signaling pathway using the MDA cell line (AID 743042; also: nearly all actives have a fitted effect of over 55% in size)
In short: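 MDA-kb2 breast carcinoma cells carrying MMTV-luciferase (AR/GR responsive) were co-treated with compounds and the agonist R1881 for 16 h at 37C. Inhibition read as ONE-Glo luminescence; CellTiter-Fluor fluorescence measured in parallel for cytotoxicity.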

Structure (SMILES) | Potency [1] | Potency [2] | Potency [3] | Potency [4] | Potency [5] | Potency [6] | Potency [7] | Potency [8] | Potency [9] | Potency [10]
O=C(O)c1ccc(S(=O)(=O)O)cc1C(=O)O | inactive | inactive | inactive | inactive | inactive | inactive |  |  |  | 
Clc1ccc2c(c1)CCc1cccnc1C2=C1CCNCC1 | inactive | 5.31 µM (active) | 7.5 µM (active) | 8.41 µM (active) | inactive | inactive | 10.6 µM (active) |  |  | 
Nc1ccccc1S(=O)(=O)c1ccccc1 | inactive | inactive | inactive | inactive | inactive | inactive | inactive |  |  | 
OC[C@H]1O[C@@H](OCCc2ccc(O)cc2)[C@H](O)[C@@H](O)[C@@H]1O | inactive | inactive | inactive | inactive | inactive | inactive | inactive |  |  | 
CCCCC | inactive | inactive | inactive | inactive | inactive | inactive | inactive |  |  | 
N=c1ccn2c(n1)O[C@H]1[C@H](O)[C@@H](CO)O[C@H]12 | inactive | 211 nM (active) and 193 nM (active) | 237 nM (active) and 137 nM (active) | 266 nM (active) and 172 nM (active) | inactive | inactive |  |  |  | 
C=C(C)C(=O)OCCO | inactive | inactive | inactive | inactive | inactive | inactive |  |  |  | 
C[C@H](CCC(=O)O)[C@H]1CC[C@H]2[C@@H]3CC[C@@H]4C[C@H](O)CC[C@]4(C)[C@H]3C[C@H](O)[C@]12C | inactive | inactive | inactive | inactive | inactive | inactive | inactive |  |  | 
CC(=O)[O][Al][O]C(C)=O | inactive | inactive | inactive | inactive | inactive | inactive | inactive |  |  | 
CC(=O)c1ccc2c(c1)N(CCCN1CCC(CCO)CC1)c1ccccc1S2 | inactive | 12.7 µM (active) | 12.7 µM (active) | 11.4 µM (active) | inactive | inactive | 10.1 µM (active) |  |  | 
O=P(O)(OCc1ccccc1)OCc1ccccc1 | inactive | inactive | inactive | inactive | inactive | inactive | inactive |  |  | 
CC(C)(CO)[N+](=O)[O-] | inactive | inactive | inactive | inactive | inactive | inactive | inactive |  |  | 
Nc1ccc(S(=O)(=O)Nc2ccccc2)cc1 | inactive | inactive | inactive | inactive | inactive | inactive | inactive |  |  | 
CN(C)c1ccc(CCO)cc1 | inactive | inactive | inactive | inactive | inactive | inactive | inactive |  |  | 
CCC(C)c1cc(C(C)(C)C)c(O)c(C(C)(C)C)c1 (stereo unspecified) | inactive | inactive | inactive | inactive | inactive | inactive |  |  |  | 
O=C(OCCc1ccccc1)c1ccccc1 | inactive | inactive | inactive | inactive | inactive | inactive |  |  |  | 
C=CCOc1ccccc1OCC(O)CNC(C)C (stereo unspecified) | inactive | inactive | inactive | inactive | inactive | inactive | inactive |  |  | 
NCC(=O)CCC(=O)O | inactive | inactive | inactive | inactive | inactive | inactive | inactive |  |  | 
CN(C)C(=O)NC1(c2ccccc2)CCN(CC[C@@]2(c3ccc(F)c(F)c3)CN(C(=O)c3ccccc3)CCO2)CC1 | inactive | 40.2 µM (active) | 25.3 µM (active) | 28.4 µM (active) | inactive | inactive | 31.9 µM (active) |  |  | 
CCCCCCCC/C=C\CCCCCCCC(=O)OCC | inactive | inactive | inactive | inactive | inactive | inactive |  |  |  | 
O=C1OC(=O)C2C3C=CC(C3)C12 (stereo unspecified) | inactive | inactive | inactive | inactive | inactive | inactive | inactive |  |  | 
C#C[C@]1(O)CC[C@H]2[C@@H]3CCc4cc(OC5CCCC5)ccc4[C@H]3CC[C@@]21C | inactive | 1.68 µM (active) | 2.11 µM (active) | 5.31 µM (active) | inactive | inactive | 18.8 µM (active) |  |  | 
CC(CSC(=O)c1ccccc1)C(=O)N1C[C@@H](Sc2ccccc2)C[C@H]1C(=O)O (stereo partly specified) | inactive | inactive | inactive | inactive | inactive | inactive | inactive |  |  | 
CC/C=C\CCOC(=O)CC | inactive | inactive | inactive | inactive | inactive | inactive | inactive |  |  | 
CC(C)(COC(=O)c1ccccc1)COC(=O)c1ccccc1 | inactive | 54.5 µM (active) | 30.6 µM (active) | 48.6 µM (active) | inactive | inactive | inactive |  |  | 
C=CCOC(=O)CCC1CCCCC1 | inactive | inactive | inactive | inactive | inactive | inactive | inactive |  |  | 

Structure (SMILES) | Potency [1] | Potency [2] | Potency [3] | Potency [4] | Potency [5] | Potency [6] | Potency [7] | Potency [8] | Potency [9] | Potency [10]
CCN(CC)CCNc1ccc(CNC=O)c2sc3ccc(OC)cc3c(=O)c12 | 38.9 µM (active) | 8.63 µM (active) | 9.69 µM (active) | 0.969 µM (active) |  | inactive | 8.63 µM (active) |  |  | 
CCOC(=O)C(F)(F)F | inactive | inactive | 34.4 µM (active) | inactive | inactive | inactive | inactive |  |  | 
CCCCC(CC)CN1C(=O)C2C3C=CC(C3)C2C1=O (stereo unspecified) | inactive | 38.6 µM (active) | 27.3 µM (active) | 43.3 µM (active) |  | inactive | 54.5 µM (active) |  |  | 
CCO[Si](CCCCl)(OCC)OCC | inactive | inactive | inactive | inactive | inactive | inactive | inactive |  |  | 
CCCCO | inactive | inactive | inactive | inactive | inactive | inactive | inactive |  |  | 
O=C1[C@H]2CCCC[C@H]2C(=O)N1CCCCN1CCN(c2nsc3ccccc23)CC1 | inactive | 6.68 µM (active) | 5.96 µM (active) | 5.96 µM (active) |  |  | 21.1 µM (active) |  |  | 
CC(C)=CCC/C(C)=C/CC/C(C)=C/CO | inactive | 34.4 µM (active) | 54.5 µM (active) | 30.6 µM (active) |  | inactive |  |  |  | 
COc1cccc(N(C)C(=S)Oc2ccc3c(c2)CCCC3)n1 | inactive | 26.6 µM (active) | 26.6 µM (active) | 26.6 µM (active) |  | inactive | inactive |  |  | 
C=C(C)C(=O)OCC | inactive | inactive | inactive | inactive |  | inactive | inactive |  |  | 
CCCCCCCN | inactive | inactive | inactive | inactive | inactive | inactive | inactive |  |  | 
Cc1oc2c(NC(=O)c3c(Cl)cccc3Cl)cccc2c1C(C)(C)O | inactive | 43.3 µM (active) | 27.3 µM (active) | 48.6 µM (active) | inactive |  | 24.3 µM (active) |  |  | 
COCC(C)OC(C)=O (stereo unspecified) | inactive | inactive | inactive | inactive | inactive | inactive | inactive |  |  | 
CCCOC(C(=O)OC1CCN(C)CC1)(c1ccccc1)c1ccccc1 | inactive | 5.96 µM (active) | 7.5 µM (active) | 11.9 µM (active) |  | inactive | 18.8 µM (active) |  |  | 
O=C1OC(CN2CCOCC2)CN1/N=C/c1ccc([N+](=O)[O-])o1 (stereo unspecified) | inactive | inactive | inactive |  | inactive | inactive | inactive | inactive | inactive | inactive
O=C(Nc1ccccc1)c1ccccc1O | inactive | 48.6 µM (active) | 48.6 µM (active) | 30.6 µM (active) |  |  | inactive |  | inactive | 
CCn1cc(C(=O)O)c(=O)c2cnc(N3CCNCC3)nc21 | inactive | inactive | inactive | inactive | inactive | inactive | inactive |  |  | 
COc1ccc(S(=O)(=O)N2C(=O)[C@@](c3ccccc3OC)(N3C[C@H](O)C[C@H]3C(=O)N(C)C)c3cc(Cl)ccc32)c(OC)c1 | inactive | 48.6 µM (active) | 61.1 µM (active) | 48.6 µM (active) |  | inactive | 34.4 µM (active) | 17.4 µM (active) | inactive | 
CN1CCN(C(c2ccccc2)c2ccccc2)CC1 | inactive | inactive | inactive | inactive |  | inactive | inactive | inactive | inactive | inactive
CC(CC=O)c1ccccc1 (stereo unspecified) | inactive | inactive | inactive | inactive | inactive | inactive | inactive |  |  | 
Nc1ncn([C@H]2C[C@H](O)[C@@H](CO)O2)c(=O)n1 | inactive | 0.106 µM (active) | 0.106 µM (active) | 0.0298 µM (active) |  | inactive |  |  |  | 
CCCCc1ncc(/C=C(\Cc2cccs2)C(=O)O)n1Cc1ccc(C(=O)O)cc1 | inactive | inactive | inactive | inactive | inactive | inactive | inactive |  |  | 
CCCCCCCCCCCCCCCCOS(=O)(=O)O | inactive | inactive | inactive |  | inactive | inactive |  | inactive | inactive | inactive
CC(C)(C)OCC1CO1 (stereo unspecified) | inactive | inactive | inactive | inactive | inactive | inactive | inactive |  |  | 
CNCCCCOc1ccccc1Cc1ccccc1 | inactive | 4.22 µM (active) | 3.35 µM (active) | 5.31 µM (active) | inactive | inactive | 11.9 µM (active) |  |  | 
CCCCCCCCO[C@@H]1O[C@H](CO)[C@@H](O)[C@H](O)[C@H]1O | inactive | inactive | inactive | inactive | inactive | inactive | inactive |  |  | 
COc1cc2nc(N(C)CCCNC(=O)C3CCCO3)nc(N)c2cc1OC (stereo unspecified) | inactive | inactive | inactive | inactive | inactive | inactive | inactive |  |  | 
